Experiments:
Assay in all cases: PBM binding z-score (relative to random genomic background probes); higher = stronger binding; sequences stand for … in GC…GCGATTGACAGCGTAGAATGAAGG
[1] = test system: FXR:RXRa (NR concentration 270 nM, RXRa partner concentration 90 nM)
Summary of the method: (§1)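 Each nuclear receptor dimer, without ligand, was incubated for 1 h on custom Agilent 4×180K protein-binding microarrays. Binding was detected with antibodies against each partner (one per run), and scanned fluorescence was regression-normalized. The binding z-scores are referenced to random human genomic background probes.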

[2] = test system: LXRa:RXRa (NR concentration 270 nM, RXRa partner concentration 90 nM)
Summary of the method: as §1

[3] = test system: LXRa homodimer (NR concentration 270 nM)
Summary of the method: as §1

[4] = test system: LXRb:RXRa (NR concentration 270 nM, RXRa partner concentration 90 nM)
Summary of the method: as §1

[5] = test system: LXRb homodimer (NR concentration 270 nM)
Summary of the method: as §1

[6] = test system: PPARa:RXRa (NR concentration 270 nM, RXRa partner concentration 90 nM)
Summary of the method: as §1

[7] = test system: PPARg:RXRa (NR concentration 180 nM, RXRa partner concentration 90 nM)
Summary of the method: as §1

[8] = test system: PPARg:RXRa 270nM:90nM, anti-RXR (NR concentration 270 nM, RXRa partner concentration 90 nM)
Summary of the method: as §1

[9] = test system: PPARg:RXRa 30nM:10nM, anti-RXR (NR concentration 30 nM, RXRa partner concentration 10 nM)
Summary of the method: as §1

[10] = test system: PPARg:RXRa 90nM:30nM, anti-RXR (NR concentration 90 nM, RXRa partner concentration 30 nM)
Summary of the method: as §1

[11] = test system: PPARg:RXRa DBDmut IVT, anti-RXR (DBD mutation: RXRa K156A/R161A, NR concentration 270 nM, RXRa partner concentration 90 nM)
Summary of the method: as §1

[12] = test system: PPARg:RXRa IVT, anti-PPARg (NR concentration 270 nM, RXRa partner concentration 90 nM)
Summary of the method: as §1

[13] = test system: PPARg DBDmut:RXRa IVT, anti-PPARg (DBD mutation: PPARg1 K132A/R137A, NR concentration 270 nM, RXRa partner concentration 90 nM)
Summary of the method: as §1

[14] = test system: PPARg DBDmut IVT, anti-PPARg (DBD mutation: PPARg1 K132A/R137A, NR concentration 270 nM)
Summary of the method: as §1

[15] = test system: PPARg homodimer (NR concentration 180 nM)
Summary of the method: as §1

[16] = test system: PXR:RXRa (NR concentration 270 nM, RXRa partner concentration 90 nM)
Summary of the method: as §1

[17] = test system: PXR homodimer (NR concentration 270 nM)
Summary of the method: as §1

[18] = test system: RARa:RXR (NR concentration 270 nM, RXRa partner concentration 90 nM)
Summary of the method: as §1

[19] = test system: RARa homodimer (NR concentration 270 nM)
Summary of the method: as §1

[20] = test system: RARb:RXRa (NR concentration 270 nM, RXRa partner concentration 90 nM)
Summary of the method: as §1

Sequence | PBM binding z-score [1] | PBM binding z-score [2] | PBM binding z-score [3] | PBM binding z-score [4] | PBM binding z-score [5] | PBM binding z-score [6] | PBM binding z-score [7] | PBM binding z-score [8] | PBM binding z-score [9] | PBM binding z-score [10] | PBM binding z-score [11] | PBM binding z-score [12] | PBM binding z-score [13] | PBM binding z-score [14] | PBM binding z-score [15] | PBM binding z-score [16] | PBM binding z-score [17] | PBM binding z-score [18] | PBM binding z-score [19] | PBM binding z-score [20]
GCTGACGGGTCAAAGGTTATAGCATGAATAGAAT | 7.43 | 5.45 | 0.433 | 5.53 | -0.231 | 6.99 | 9.41 | 8.11 | 7.21 | 8.55 | 1.23 | 4.56 | 0.893 | 0.679 | 3.42 | 5.8 | 0.288 | 8.03 | 0.75 | 4.63
CCTATTAGTTGAGCATAAGGGCAACCGAAGCTCG | 0.0961 | -0.117 | 0.193 | -0.0125 | 0.346 | 0.124 | 0.333 | 0.305 | -0.0457 | 0.368 | -0.00699 | 0.0681 | -0.0638 | 0.243 | 1.36 | 0.18 | 0.549 | 0.348 | 1.39 | 1.1
TCTAGTTGGTCAAGGAGGTCACACACGACGGGTA | 3.04 | 3.16 | 1.88 | 3.23 | 0.53 | 3.73 | 2.59 | 3.56 | 3.6 | 3.39 | 2.22 | 3.77 | 0.973 | 1.49 | 2.56 | 4.22 | 1.23 | 4.22 | 1.46 | 3.47
CGTCCAAGGTCAAAGGTGAGTGAAGAGATGACGG | 7.3 | 5.66 | 0.771 | 4.65 | 1.11 | 6.66 | 8.58 | 7.77 | 5.88 | 7.38 | 4.29 | 5.13 | 0.48 | -0.248 | 2.01 | 5.5 | 1.01 | 7.17 | 1.07 | 5.55
TCTTGTAGATCAACAGGCGGTTAAGAAAGATCGA | 0.118 | 0.174 | -0.388 | 0.205 | -0.307 | 0.615 | -0.161 | 1.12 | 2.44 | 1.81 | 1.91 | 0.45 | 0.508 | 0.822 | -0.291 | 0.038 | -0.259 | 0.363 | -0.0268 | -0.0147
CGTCAAAGTTCCACTAAGGTAACGTAAAGCACGC | 0.0989 | -0.0438 | -0.0633 | 0.0124 | 0.0274 | 0.268 | 0.459 | 0.573 | -0.0574 | 0.281 | 0.458 | 0.925 | -0.504 | 0.445 | 0.404 | 0.17 | 0.428 | 2.22 | 0.139 | 0.704
CCTCGCAGGACAGAAGGTCAGAGCTGTCCGCTTT | 1.07 | 1.44 | 0.197 | 1.13 | -0.678 | 1.86 | -0.29 | 0.666 | -0.929 | 0.0497 | 0.197 | 0.104 | -2.21 | -1.7 | 1.13 | 1.35 | -0.203 | 1.84 | -0.425 | 2.81
ACCTCTAGGTAACCAAGTTCAGTGAATGCCGAAC | 0.335 | 0.537 | 0.553 | 0.37 | -0.0596 | 0.625 | 0.296 | 0.581 | -0.247 | 0.404 | 3.87 | 2.09 | 0.112 | 0.237 | -0.00896 | 1.65 | 1.47 | 0.453 | -0.355 | 0.936
ACAGACAGGTGAGTGAACGTAACTCAGCTGGACG | -0.265 | -0.366 | -0.561 | -0.436 | -0.532 | -0.0939 | 0.744 | -0.203 | -0.222 | -0.308 | 0.689 | 0.457 | 0.319 | -1.39 | -0.743 | -0.554 | -0.547 | -0.741 | -0.186 | 0.247
CCTTACGGGTCACGAGTTTATAGCACGACGAGCG | 6.13 | 3.82 | 0.393 | 3.41 | 0.252 | 5.25 | 5.99 | 5.87 | 2.81 | 4.64 | 4.46 | 5.06 | 0.736 | 0.94 | 2.53 | 4.8 | 2 | 4.85 | 0.68 | 4.27
CGTCCTAGGTCAATGCTAGGTCAGTGAAAGCATT | 3.74 | 3.83 | 1.98 | 2.38 | 0.076 | 3.34 | 1.92 | 2.52 | 0.255 | 1.31 | 3.18 | 3.31 | -0.391 | -0.333 | 2.76 | 2.57 | -0.195 | 4.13 | -0.0967 | 4.06
CAACCTAGGTCAAAGGTCAAAGTCGAGCCAACCA | 8.61 | 7.41 | 5.72 | 7.42 | 3.03 | 7.49 | 12.5 | 10.1 | 10.9 | 11.3 | 5.72 | 7.45 | 2.7 | 1.79 | 4.67 | 7.39 | 1.35 | 8.88 | 2.65 | 5.83
CGTCTAAGGTCAATGCTAGGTCAGTGAAAGCATT | 7.02 | 5.82 | 2.56 | 4.58 | 1.34 | 5.36 | 4.53 | 5.68 | 1.9 | 4.12 | 3.81 | 4 | -0.172 | -0.413 | 4.57 | 4.95 | 1.41 | 6.06 | 0.698 | 5.35
AGTCAAAGTTGACTAGGTAACGTAAGATTCAGCT | -0.527 | -0.187 | -0.527 | -0.137 | -0.608 | 1.41 | 2.01 | 2.7 | 0.453 | 1.91 | 1.93 | 2.8 | 0.549 | 0.744 | -0.383 | -0.11 | -0.595 | 0.0496 | -0.0612 | 1.13
CTAACTAGGTCAAGGACAGTGAATCTCCGCACGC | 3.07 | 2.43 | 0.51 | 1.58 | 0.129 | 4.99 | 8.18 | 6.92 | 4.93 | 6.92 | 8.7 | 8.66 | 2.25 | 1.42 | 3.48 | 1.21 | 0.296 | 1.87 | 0.59 | 4.08
